Assay results from PubChem BioAssay (NCATS).
“And” between values parts separate entries of the source, which are not always exact repeats. Equal entries are not always repeated. Records with an inconclusive call do not appear. The source made the active and inactive calls. Unless noted, calls come from the whole dose curve; as a rule, active = well fitted curve in the direction sought with a large enough effect; inconclusive = small, poorly fitted or top-dose-only effect, or another doubt; inactive = no such curve, though single readings can be large; an effect the other way counts as inactive or inconclusive.

Key:
[1] = Cell Viability - N2a (AID 540); details: N2a mouse neuroblastoma cell viability; activity change, negative = cytotoxicity: at 92.2 µM (top of the series); note: nearly all actives have a fitted effect of over 45% in size; note: potency is the fitted concentration of half-maximal effect;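 for activity change, negative = cytotoxicity: plate controls were DMSO alone for no effect and tamoxifen control for full effect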
Method in brief: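 Mouse neuroblastoma N2a cells (1500/well) were preincubated 5 hr at 37 °C, then exposed to compounds for 40 hr at 37 °C in complete medium. Viability was read as intracellular ATP by CellTiter-Glo luminescence; AC50 from Hill fits.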

[2] = Cell Viability - SH-SY5Y (AID 544);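 note: 0% = DMSO alone and -100% = 100 µM tamoxifen; nearly all actives have a fitted effect of over 55% in size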
Method in brief: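 Human neuroblastoma SH-SY5Y cells (1500/well) in complete medium were exposed to compounds for 40 hr at 37 °C; intracellular ATP was then quantified by CellTiter-Glo luminescence after 20 min at room temperature. AC50 came from Hill-equation concentration-response fits.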

[3] = Cell Viability - Renal Proximal Tubule (AID 545); details: renal proximal tubule cells viability, primary cells of rat origin; at 91.7 µM (top of the series);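 note: 0% = DMSO only and -100% = 100 µM tamoxifen; nearly all actives have a fitted effect of over 40% in size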
Method in brief: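 Luminescent ATP signal (CellTiter-Glo) served as the viability read-out after 40 hr compound exposure of freshly isolated rat proximal tubule cells at 37 °C. Concentration-dependent ATP loss was fitted with the Hill equation to give AC50.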

[4] = Cell Viability - Mesenchymal (AID 546); details: mesenchymal cells viability, qHTS; activity change, negative = cytotoxicity: at 91.7 µM (top of the series);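 note: cells exposed to compound for 40 hours before reading; 0% = DMSO only and -100% = 100 µM tamoxifen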
Method in brief: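 AC50 values reflect the drop in intracellular ATP in a human kidney mesenchymal line derived from normal glomeruli. Treatment lasts 40 hr at 37 °C in complete medium, and the signal comes from CellTiter-Glo luminescence.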

[5] = Cellular Toxicity (caspase-3) HepG2 (AID 654);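 note: cells exposed to compound for 16 hours before reading; 0% = DMSO alone and 100% = caspase signal from 100 µM tamoxifen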
Method in brief: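 HepG2 cells (1500/well) in complete medium were treated with compounds for 16 hr at 37 °C. Caspase-3/7 activity was then read as luminescence from peptide-aminoluciferin cleavage. AC50 came from Hill fits, normalized to DMSO and 100 uM tamoxifen.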

[6] = Cellular Toxicity (caspase-3) HUV-EC-C (AID 656);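 note: 0% = DMSO basal and 100% = 100 µM tamoxifen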
Method in brief: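 qHTS; HUV-EC-C, 1000 cells/well; 5 hr settle, 16 hr cmpd, 37°C; Caspase-Glo 3/7, 20 min RT; luminescence. Norm: DMSO = 0%, tamoxifen 100 uM = 100%. Hill-fit AC50.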

[7] = Cellular Toxicity (caspase-3) BJ (AID 658);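 note: 0% = DMSO basal and 100% = 10 µM staurosporine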
Method in brief: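 Readout: Caspase-Glo 3/7 luminescence increase in BJ cells after 16 hr treatment at 37 °C. Staurosporine and tamoxifen served as positive controls; AC50 values came from Hill modelling of data normalized to DMSO and 10 uM staurosporine.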

[8] = Cellular Toxicity (caspase-3) MRC-5 (AID 659);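 note: 0% = DMSO basal and 100% = 10 µM staurosporine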
Method in brief: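 Concentration-dependent caspase 3/7 activation is measured in human normal lung fibroblasts (MRC-5) following 16-hour treatment. AC50 values come from standard Hill-equation modeling of luminescence normalized to DMSO and 10 uM staurosporine.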

[9] = Cellular Toxicity (caspase-3) Mesangial (AID 660);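 note: cells exposed to compound for 16 h before the caspase read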
Method in brief: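 Human renal glomerular mesangial cells (1000/well) were treated with compounds for 16 h at 37 °C in complete medium, then caspase 3/7 activity was read by Caspase-Glo luminescence. Data were normalized to DMSO and 100 uM tamoxifen; AC50 from Hill fits.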

[10] = Cellular Toxicity (caspase-3) Hek293 (AID 664);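 note: cells exposed to compound for 16 h at 37 °C before readout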
Method in brief: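 HEK293 cells were exposed to compounds in complete medium for 16 hr at 37 °C, then caspase-3/7 activity was read by Caspase-Glo 3/7 luminescence after 20 min at room temperature. Data normalized to DMSO and 100 uM tamoxifen; AC50 from Hill fits.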

[11] = Cellular Toxicity (caspase-3) N2a (AID 665);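 note: compound exposure lasted 16 h at 37 °C before readout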
Method in brief: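 Mouse N2a neuroblastoma cells (1500/well) were treated with compounds for 16 h at 37 °C, then caspase-3/7 activity was read by Caspase-Glo luminescence after 1 h at room temperature. Data were normalized to DMSO and 10 uM staurosporine; AC50 from Hill fits.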

[12] = qHTS Assay for Identification of Small Molecule Inducers of Hypoxia Response (AID 2120; active = well fitted curve in the direction sought with a large enough effect in the signal ratio, with a control signal flat, not every such curve was filed as active; the % refers to the signal ratio; note: 0% is about no effect)
Method in brief: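 HRE-beta-lactamase reporter in CellSensor HRE-bla ME-180 cells, 2500 cells/well in Opti-MEM with 0.5% dialyzed FBS; compounds tested as titration series, 17 h at 37 degrees C. CCF4 substrate 2.5 h at room temperature; AC50 from 460/530 nm ratio.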

[13] = qHTS assay for small molecule antagonists of retinoid X receptor alpha signaling (AID 588546; active = well fitted inhibition curve with a large enough effect in the signal ratio, with a control signal flat, not every such curve was filed as active; the % refers to the signal ratio;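 note: cells stimulated with 9-cis-retinoic acid as agonist; % is set by controls: 0 for no effect and ±100 for the full control effect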); details: HEK293T RXRa-UAS-bla, beta-lactamase ratio, antagonist mode; measured here: W530 green channel, cytotoxicity proxy
Method in brief: (§1)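 Beta-lactamase reporter inhibition, read as CCF4 fluorescence ratio (ex 405, em 460/530 nm) after 2 h at RT. HEK293T UAS-bla cells, 2500/well, were stimulated with 9-cis-RA at 500 or 100 nM final alongside test compound for 18 h at 37 C.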

[14] = target: Retinoic acid receptor RXR-alpha (Homo sapiens) (UniProt P19793); assay: as above; details: HEK293T RXRa-UAS-bla, beta-lactamase ratio, antagonist mode
Method in brief: as §1

[15] = qHTS assay for environmental chemicals that activate the Aryl hydrocarbon Receptor (AhR) signaling pathway (AID 651777); details: 1A2-DRE human hepatoma cells, luciferase, 24 h; activation: stronger effect = higher value; note: nearly all actives have a fitted effect of over 15% in size; note: potency is the fitted concentration of half-maximal effect; for activation: % of control where 0% means no effect
Method in brief: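 Induction of CYP1A2 transcription through AhR is detected by luciferase in 1A2-DRE hepatoma cells. Compounds or DMSO act for 24 hr at 37 C before a 30 min One-Glo step at room temperature.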

[16] = target: Peroxisome proliferator-activated receptor alpha (Homo sapiens) (UniProt Q07869); assay: qHTS assay for small molecule agonists of the peroxisome proliferator-activated receptor alpha (PPARalpha) signaling pathway (AID 651778); details: PathHunter PPARalpha complementation, chemiluminescence, 6 h; max response: stronger effect = higher value; note: % of control where 0% means no effect
Method in brief: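 Chemiluminescence from complemented enzyme reported PPARalpha activation in cells after 6 hr of compound treatment at 37 C. The detection reagent was incubated for 60 min at room temperature, and compounds were scored as agonists.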

[17] = qHTS assay for cell viability of HEK293 cells (AID 743288); details: ATP luminescence (CellTiter-Glo), 18 h; max response: stronger effect = lower value; note: nearly all actives have a fitted effect of over 50% in size; note: potency is the fitted concentration of half-maximal effect; for max response: % is set by controls: 0 for no effect and ±100 for the full control effect
Method in brief: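 HEK293 parental, 2,000 cells/well; ≥5 h pre-incubation 37 C; pintool compound addition; 18 h, 37 C; CellTiter-Glo 30 min RT; luminescence read.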

[18] = qHTS assay for cell viability of the p53RE-bla HCT-116 cell line (AID 743292); note: % is set by controls: 0 for no effect and ±100 for the full control effect; nearly all actives have a fitted effect of over 55% in size
Method in brief: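 In this qHTS counter-screen, metabolically competent p53RE-bla HCT-116 cells were counted via their ATP content. Compounds were applied for 16 h at 37 C and luciferase-coupled luminescence was measured.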

[19] = target: Phospholipid hydroperoxide glutathione peroxidase GPX4 (Homo sapiens) (UniProt P36969); assay: Primary qHTS Assay for Inhibitors of Recombinant Selenoprotein Glutathione Peroxidase 4 (GPX4) (AID 1845192); note: % is set by controls: 0 for no effect and ±100 for the full control effect; nearly all actives have a fitted effect of over 65% in size
Method in brief: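 NADPH consumption, followed by fluorescence at 340/450 nm between 0 and 15 min, reports GPX4 activity via coupled glutathione reductase (100 nM). Enzyme 200 nM was pre-exposed to compound 30 min; 0.5 mM cumene hydroperoxide and 1 mM GSH served as substrates.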

Chain of Peroxisome proliferator-activated receptor alpha (Homo sapiens) (Q07869 whole entry, looked up): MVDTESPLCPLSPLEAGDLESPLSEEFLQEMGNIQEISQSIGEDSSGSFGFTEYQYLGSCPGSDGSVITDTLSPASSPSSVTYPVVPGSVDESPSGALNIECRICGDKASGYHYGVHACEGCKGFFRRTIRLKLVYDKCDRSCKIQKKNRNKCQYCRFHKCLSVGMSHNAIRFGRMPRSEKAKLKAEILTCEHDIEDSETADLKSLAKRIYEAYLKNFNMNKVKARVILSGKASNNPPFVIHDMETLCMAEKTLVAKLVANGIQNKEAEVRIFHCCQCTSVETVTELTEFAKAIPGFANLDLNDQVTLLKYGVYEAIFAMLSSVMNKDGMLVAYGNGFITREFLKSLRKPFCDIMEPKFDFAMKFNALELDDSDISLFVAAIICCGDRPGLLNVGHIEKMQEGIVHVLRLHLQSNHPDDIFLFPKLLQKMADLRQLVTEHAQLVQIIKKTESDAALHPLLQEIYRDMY
Chain of Retinoic acid receptor RXR-alpha (Homo sapiens) (P19793 whole entry, looked up): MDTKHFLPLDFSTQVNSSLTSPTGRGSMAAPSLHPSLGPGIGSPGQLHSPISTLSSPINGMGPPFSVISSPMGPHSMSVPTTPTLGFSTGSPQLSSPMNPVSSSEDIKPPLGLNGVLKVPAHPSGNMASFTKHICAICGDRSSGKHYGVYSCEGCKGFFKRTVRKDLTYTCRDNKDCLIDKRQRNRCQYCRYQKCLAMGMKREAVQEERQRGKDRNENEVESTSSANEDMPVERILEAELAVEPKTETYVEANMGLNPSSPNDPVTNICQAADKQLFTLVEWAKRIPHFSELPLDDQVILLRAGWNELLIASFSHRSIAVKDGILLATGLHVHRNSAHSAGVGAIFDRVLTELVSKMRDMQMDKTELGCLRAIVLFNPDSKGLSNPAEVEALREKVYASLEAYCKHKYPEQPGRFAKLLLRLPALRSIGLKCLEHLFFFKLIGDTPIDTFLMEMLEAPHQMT
Chain of Phospholipid hydroperoxide glutathione peroxidase GPX4 (Homo sapiens) (P36969 whole entry, looked up): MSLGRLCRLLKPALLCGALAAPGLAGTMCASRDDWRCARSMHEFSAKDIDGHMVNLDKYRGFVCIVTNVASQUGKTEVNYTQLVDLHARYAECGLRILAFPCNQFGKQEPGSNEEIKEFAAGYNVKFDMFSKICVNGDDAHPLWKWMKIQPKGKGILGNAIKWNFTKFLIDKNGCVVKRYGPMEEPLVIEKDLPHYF

O=C1c2ccccc2C(=O)C1c1ccc2ccccc2n1
-3.83%: max response [13]
active: Potency [1] 31.6 µM | Potency [15] 39.8 µM and 7.08 µM | Potency [17] 39.8 µM
inactive: Potency [2] | activity change, negative = cytotoxicity [3] -13.3% | activity change, negative = cytotoxicity [4] -33.6% | outcome [5] | outcome [6] | outcome [7] | outcome [8] | outcome [9] | outcome [10] | outcome [11] | outcome [12] | max response [14] -20% | max response [16] 1.24% and 1.1% | Potency [18]

CN1CC[C@H](CN2c3ccccc3Sc3ccccc32)C1
inactive: Potency [19]

c1ccc2c(c1)c1cccc3ccc4cccc2c4c31
-0.47% and 10%: max response [13]
inactive: activity change, negative = cytotoxicity [1] 3.28% | Potency [2] | activity change, negative = cytotoxicity [3] -12.3% | activity change, negative = cytotoxicity [4] 2.17% | outcome [5] | outcome [6] | outcome [7] | outcome [8] | outcome [9] | outcome [10] | outcome [11] | outcome [12] | max response [14] -6.5% and -1.07% | activation [15] 0.979% and 4.09% | max response [16] -2.3% and -3.04% | max response [17] 0.963% and -16.2% | Potency [18]

O=C(O)CC(C(=O)O)C(CC(=O)O)C(=O)O (stereo not given)
inactive: activity change, negative = cytotoxicity [1] -8.87% | Potency [2] | activity change, negative = cytotoxicity [3] -9.72% | activity change, negative = cytotoxicity [4] -11.1% | outcome [5] | outcome [6] | outcome [7] | outcome [8] | outcome [9] | outcome [10] | outcome [11] | outcome [12] | max response [14] -2.56% and -11.2% | activation [15] -0.527% and 0.126% | max response [16] -1.2% and -0.001% | max response [17] -0.385% and -19.1% | Potency [18]
3.1% and -5.42%: max response [13]
